# FMDV antiviral: blocks foot and mouth disease virus; FMDV antiviral cell-based qHTS; Potency, µM (titrated, usually from 57.9 µM), usual class: inhibitors; hit rate 1.2% among 410,000; calls by dose curve; tested in HEK293T cells; further: read-out not given here; nearly all actives have a fitted effect of over 45% in size
# HCMV antiviral: human cytomegalovirus inhibition | activity change, negative = inhibition, % at 57.5 µM | HFF cells, HCMV-luciferase reporter, 72 h; active compounds read low | AID 1259415 | hit rate 4.5% among 410,000; in the data active means activity change below about -60%; inconclusive means no clear call, values can overlap the other calls; inactive means above about -39%
#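 Cell-based, HFFs, 1000 cells/well, 16 h 37C; cpds in DMSO + HCMV-luc, MOI 1 PFU/cell; 72 h 37C; OneGlo luminescence after 5 min RT; norm. to buffer vs Salinomycin 10uM.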
# LASV entry inh: Lassa virus entry inhibition; Lassa virus pseudotype entry inhibition, cell reporter; Potency, µM (series often up to 37.9 µM), hits mostly inhibitors; hit rate 1.2% among 300,000; AID 540256; calls by dose curve; tested in HEK293 cells; further: nearly all actives have a fitted effect of over 50% in size
# Marburg entry inh: inhibitors of Marburg virus binding or cell entry; Marburg virus pseudotyped entry inhibition, cell reporter; Potency, µM (titrated, usually from 37.8 µM), most hits filed as inhibitors; hit rate 1.8% among 300,000; calls by dose curve; tested in HEK293 cells
# A number is an active result; n = inactive; u = inconclusive; x = no result shown; ! = not active in a repeat. Sampled rows, rich in hits. Any-hit rate of the full collection: about 6.2%.
SMILES,FMDV antiviral,HCMV antiviral,LASV entry inh,Marburg entry inh
C=CCN=c1scc(-c2ccc3c(c2)NC(=O)CO3)n1/N=C(\C)c1ccccn1,18µM,-95,u,u
COc1ccc(C(C(=O)NCC2CCCO2)N(Cc2cccs2)C(=O)c2snc(C(N)=O)c2N)cc1 (stereo not given),n,-101.3,u,3.16µM
CC(C)C[C@H](NC(=O)c1nc[nH]c1C(=O)NCC(=O)OC(C)(C)C)C(=O)OCc1ccccc1,n,n,x,x
Cc1ccc(C2c3c(-c4cc(C)ccc4O)n[nH]c3C(=O)N2Cc2ccco2)cc1 (stereo not given),n,n,u,u
Cc1ccc(NC(=O)c2ccc(Nc3ccccc3F)nc2)cc1,n,n,n,n
Cc1ccc(OCCCCn2cnc3ccccc32)cc1,n,n,n,n
COc1cc(OC)cc(C(=O)Nc2ccc3nc4n(c(=O)c3c2)CCCCC4)c1,n,n,n,u
CCc1ccc(NC(=O)CSc2nc3n[nH]c(C)c3c(=N)n2-c2ccccc2C)cc1,n,u,u,x
Nc1nc(N)c2[nH]cnc2n1,n,x,x,x
COc1c(/C=N/Nc2nc(N3CCCCC3)nc(N3CCCCC3)n2)cccc1[N+](=O)[O-],n,-92,n,u
COC(=O)c1cnn(-c2ccc(Cl)cc2)c1/C=N/NC(N)=S,14µM,u,u,u
COc1ccc(C(=O)NNC(=S)NC(=O)c2ccc(OC)cc2)cc1,n,-92.2,x,x
O=C(NCC1CCN(Cc2cccc(Cl)c2)CC1)C1CCCN(c2ncnc3c2nc2n3CCCCC2)C1 (stereo not given),n,u,x,x
Cc1ccc(-c2cc(NC(=O)Cc3c[nH]c4ccccc34)ccc2N(C)c2cccnc2)cc1,x,n,x,x
FC(F)(F)c1nc(N2CCCC2)ncc1-c1nnnn1-c1ccccc1,18µM,-72,n,n
CC(C)CN(CC(C)C)S(=O)(=O)c1ccc(C(=O)Nc2sc3c(c2C(N)=O)CC(C)(C)NC3(C)C)cc1,n,-97.1,n,x
O=C1NC(=O)C(Cc2ccccc2F)(C2CCN(Cc3cccn3-c3cccnc3)CC2)N1 (stereo not given),n,x,x,x
S=C(NCCc1ccc(Cl)cc1)NC1CCCC1,n,-69,x,x
O=C(NCCc1ccccc1)c1ccc2c(c1)OCCO2,1.8µM,-79,0.35µM,0.45µM
CCOC(=O)c1sc2nc(N3CCOCC3)c3c(c2c1N)CCC3,n,n,n,n
CC(=O)Nc1ccc(OCC(O)Cn2c3ccccc3c3ccccc32)cc1 (stereo not given),n,n,n,u
Cc1ccc(C(=O)/C=C/c2cn(CC(O)CN3CCc4ccccc43)c3ccccc23)cc1 (stereo not given),n,-74.0,u,u
Cc1[nH][nH]c(=O)c1C(c1ccc(-c2ccc(F)cc2)o1)c1c(C)[nH][nH]c1=O,n,n,n,n
O=C(NCCN1CCOCC1)c1cnn(-c2nccc(-c3ccccc3C(F)(F)F)n2)c1C1CC1,n,x,x,x
Cc1cc(NC2CCCC2)n2ncc(-c3ccccc3)c2n1,40µM,-90,u,u
SMILES,FMDV antiviral,HCMV antiviral,LASV entry inh,Marburg entry inh
CCN(CC)S(=O)(=O)c1ccc(C(=O)NCC2CCCCC2)cc1,n,n,7.1µM,n
C#CCOCCOCCOCCNc1nc(N2CCN(C(=O)CCCCCCCCCCNC(=O)Cn3cc(C[C@@H](C)O)nn3)CC2)nc(N2CCN(C(=O)CCCCCCCCCCNC(=O)[C@H](CO)n3cc(CCCSC)nn3)CC2)n1,n,-85,x,x
O=C(NC(=S)Nc1ccccc1N1CCCCC1)c1ccco1,22µM,-71,n,n
CN1C(=O)C(C2(O)C(=O)Nc3ccccc32)c2ccccc21 (stereo not given),x,n,x,x
CCN(CC)S(=O)(=O)c1cc(NC(=O)c2cc([N+](=O)[O-])ccc2N2CCOCC2)ccc1C,n,u,u,17.8µM
CCCCC(=O)Nc1ccc(S(=O)(=O)N2CCCCC2c2cccnc2)cc1 (stereo not given),n,u,n,n
Cc1oc(-c2ccccc2Cl)nc1Cn1cccc1C1=NC(c2ccccc2)CO1 (stereo not given),u,u,7.3µM,u
COc1ccc(CNC(=O)CN2CCC(C(=O)c3ccc(OC)cc3)CC2)cc1,u,-78,u,n
CCOc1ccc2c(c1)-c1c(ssc1=S)C(C)(C)N2C(=O)c1ccco1,n,n,u,5.2µM
C=C(C)CSc1cc(C)c(C#N)c2nc3ccccc3n12,u,-74.8,u,u
CC(=O)OC1CC(OC(C)=O)[C@]2(C)C(CC(OC(C)=O)[C@]3(C)C2CC[C@@]2(C)C(c4ccoc4)C[C@H]4O[C@]432)C1(C)C (stereo not given in full),n,x,x,x
CCc1ccc(CNC(=O)c2sc3nc[nH]c(=O)c3c2C)cc1,n,n,u,x
COc1cccc(NC(=O)Cn2c(=O)ccc3cc(S(=O)(=O)N4CCC(C)CC4)ccc32)c1,n,n,u,x
COCC(=O)Nc1cc(C(=O)N2CCc3sccc3C2)c2c(c1)nc(-c1ccncc1)n2C,n,x,x,x
O=C(N/N=C/c1cccnc1)c1cccc(Br)c1,n,n,x,x
CN1CCN(C2Cc3ccccc3Sc3cc(C(F)(F)F)ccc32)CC1 (stereo not given),n,-109,u,u
Cc1ccc2c(c1)N(C(=O)CCC(=O)NCc1cccc(F)c1)CC(C)O2 (stereo not given),n,n,n,n
Cc1nc2nc[nH]n2c(=O)c1CCC(=O)Nc1ccc(F)cc1,n,n,n,n
CCOC(=O)c1cc2c(ccn2-c2ccc(F)cc2)n1CC(=O)N1CCN(C(=O)c2ccco2)CC1,n,n,9.2µM,n
C=CCNc1oc(-c2cccc(Cl)c2)nc1C#N,n,n,x,x
CCc1ccccc1NC(=O)C(CC)Sc1nc2cc3c(cc2c(=O)n1Cc1ccco1)OCO3 (stereo not given),n,-94,u,u
O=C(Nc1cccc(Br)c1)N1CCC(CN2CCCCCC2)CC1,n,n,u,x
Cc1cc(C)cc(NC(=O)Nc2cc(-c3ccccc3)nn2C)c1,n,-69,n,n
CCOC(=O)c1c(C)c(-c2ccccc2)n(CC(=O)Nc2cc(C)cc(C)c2)c1C,n,-96.8,x,n
Cc1cccc(-n2c(SCC(=O)c3ccccc3)nnc2-c2ccc(Br)cc2)c1,n,n,n,x
SMILES,FMDV antiviral,HCMV antiviral,LASV entry inh,Marburg entry inh
CCOC(=O)C1CCN(Cc2ccc(O)c3ncccc23)CC1,n,u,n,u
COCCn1nnnc1C(c1cccs1)N1CCN(c2cc(C)ccc2C)CC1 (stereo not given),x,n,u,16.4µM!
CC[C@H](NC(=O)[C@H]1O[C@@H](n2cnc3c(=O)[nH]c(N)nc32)[C@H](O)[C@@H]1O)c1ccccc1,x,n,x,x
Cc1ccc(C)c(-n2c(CCC(=O)O)ccc2-c2ccc(Cl)cc2)c1,n,n,n,n
O=C(Nc1ccc(-c2csc(Nc3cccc(C(F)(F)F)c3)n2)cc1)c1cc([N+](=O)[O-])cc(C(F)(F)F)c1,u,-78,x,x
COc1cc(OC)c(C2=Nc3ccc(Br)cc3C(c3ccccc3)N2CC(=O)NN)cc1OC (stereo not given),n,-68,x,x
Cc1nnc(SCC(=O)NNC(=O)c2ccc(Cl)cc2)s1,n,n,n,u
CCN(CC)CCOC(=O)c1ccc(NC(=O)c2nn(-c3ccc(C)cc3)c(=O)c3c2c2ccccc2n3C)cc1,n,-100.0,n,u
Cc1ccc(Cn2ccsc2=NC(=O)COC(=O)c2ccc(O)cc2O)cc1,n,-79,x,x
O=C(O)CCn1c(=O)c2ccccc2c2ccccc2c1=O,n,-101,n,n
COc1ccc2oc(=O)c(C(=O)NCc3ccccc3)cc2c1,n,n,n,n
O=C(O)CCn1c(=O)[nH]c2ccccc2c1=O,n,n,x,x
O=c1[nH]c(=S)[nH]c(O)c1N=Nc1ccc2c(c1)OCO2,n,u,u,u
O=C(c1ccccc1)c1ccc(OCC(O)CN2CCN(Cc3ccccc3)CC2)cc1 (stereo not given),n,n,u,14.6µM
O=C(Nc1cccc2ncccc12)c1ccc([N+](=O)[O-])o1,n,-100,u,u
